Residue numbers refer to the chain shown, from its start.
How the values were obtained:
Test in all cases: PBM; 200 nM protein, PBS
Conditions in all cases: dsDNA, one strand shown
HOXB4 [1] = molecular target: HOXB4 (Homo sapiens, UniProt P17483 148-234)
CRX [2] = molecular target: CRX (Homo sapiens, UniProt O43186 26-111)
HOXB4 [3] = molecular target: HOXB4 (Homo sapiens, UniProt P17483 148-234, V174I)
CRX [4] = molecular target: CRX (Homo sapiens, UniProt O43186 26-111, E42D)
CRX [5] = molecular target: CRX (Homo sapiens, UniProt O43186 26-111, R41L)
SHOX [6] = molecular target: SHOX (Homo sapiens, UniProt O15266 103-189)
VENTX [7] = molecular target: T1, VENTX (Homo sapiens, UniProt O95231 78-163, R121Q)
T1 sequence: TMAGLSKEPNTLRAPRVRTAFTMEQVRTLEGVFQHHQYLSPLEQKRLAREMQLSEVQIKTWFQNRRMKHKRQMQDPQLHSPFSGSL

VENTX [8] = molecular target: T2, VENTX (Homo sapiens, UniProt O95231 78-163)
T2 sequence: T1 sequence with Q44R

VENTX [9] = molecular target: T3, VENTX (Homo sapiens, UniProt O95231 78-163, Y115F)
T3 sequence: T1 sequence with Y38F, Q44R

HOXA2 [10] = molecular target: HOXA2 (Homo sapiens, UniProt O43364 129-215, R185T)
SHOX [11] = molecular target: SHOX (Homo sapiens, UniProt O15266 103-189, R173C)
HOXA2 [12] = molecular target: HOXA2 (Homo sapiens, UniProt O43364 129-215, R185K)
HOXA2 [13] = molecular target: HOXA2 (Homo sapiens, UniProt O43364 129-215, Y150S)
HOXA2 [14] = molecular target: HOXA2 (Homo sapiens, UniProt O43364 129-215)
HOXB9 = HOXB9 (Homo sapiens, UniProt P17482 171-250, T197M)
ALX4 [15] = molecular target: ALX4 (Homo sapiens, UniProt Q9H161 200-286)
PAX4 [16] = molecular target: T4, PAX4 (Homo sapiens, UniProt O43316 9-242, R200K)
T4 sequence: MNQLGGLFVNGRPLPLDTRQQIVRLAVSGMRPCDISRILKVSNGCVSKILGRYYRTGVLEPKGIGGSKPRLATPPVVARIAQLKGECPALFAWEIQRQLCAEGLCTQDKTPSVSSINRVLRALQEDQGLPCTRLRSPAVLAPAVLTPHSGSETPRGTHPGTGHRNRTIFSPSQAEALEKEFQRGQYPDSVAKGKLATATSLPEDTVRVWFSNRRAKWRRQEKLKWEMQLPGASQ

PRRX1 [17] = molecular target: PRRX1 (Homo sapiens, UniProt P54821 80-166, F113S)
PAX4 [18] = molecular target: T5, PAX4 (Homo sapiens, UniProt O43316 9-242)
T5 sequence: T4 sequence with K192R

ALX4 [19] = molecular target: ALX4 (Homo sapiens, UniProt Q9H161 200-286, Q225E)
ALX1 [20] = molecular target: ALX1 (Homo sapiens, UniProt Q15699 118-204, L144V)
ALX3 [21] = molecular target: ALX3 (Homo sapiens, UniProt O95076 139-225, N203Q)
PAX4 [22] = molecular target: T6, PAX4 (Homo sapiens, UniProt O43316 9-242, R200Q)
T6 sequence: T4 sequence with K192Q

ALX1 [23] = molecular target: ALX1 (Homo sapiens, UniProt Q15699 118-204, L144R)
PAX4 [24] = molecular target: T7, PAX4 (Homo sapiens, UniProt O43316 9-242, F177V)
T7 sequence: T4 sequence with F169V, K192R

ALX3 [25] = molecular target: ALX3 (Homo sapiens, UniProt O95076 139-225)
PAX4 [26] = molecular target: T8, PAX4 (Homo sapiens, UniProt O43316 9-242, F177Y)
T8 sequence: T4 sequence with F169Y, K192R

PROP1 [27] = molecular target: PROP1 (Homo sapiens, UniProt O75360 56-141)
PROP1 [28] = molecular target: PROP1 (Homo sapiens, UniProt O75360 56-141, R99H)
VAX1 [29] = molecular target: VAX1 (Homo sapiens, UniProt Q5SQQ9 86-172)
ALX3 [30] = molecular target: ALX3 (Homo sapiens, UniProt O95076 139-225, L168Q)
HESX1 = HESX1 (Homo sapiens, UniProt Q9UBX0 95-180, P111T)
ALX3 [31] = molecular target: ALX3 (Homo sapiens, UniProt O95076 139-225, L168V)
PROP1 [32] = molecular target: PROP1 (Homo sapiens, UniProt O75360 56-141, F88S)
VAX1 [33] = molecular target: VAX1 (Homo sapiens, UniProt Q5SQQ9 86-172, T142I)
PAX4 [34] = molecular target: T9, PAX4 (Homo sapiens, UniProt O43316 9-242, R227W)
T9 sequence: T4 sequence with K192R, R219W

ALX1 [35] = molecular target: ALX1 (Homo sapiens, UniProt Q15699 118-204)
ALX3 [36] = molecular target: ALX3 (Homo sapiens, UniProt O95076 139-225, N203S)
PRRX1 [37] = molecular target: PRRX1 (Homo sapiens, UniProt P54821 80-166)
VAX1 [38] = molecular target: VAX1 (Homo sapiens, UniProt Q5SQQ9 86-172, K157R)
Chain of VAX1 (Homo sapiens, UniProt Q5SQQ9 86-172, K157R) (Q5SQQ9 86-172 K157R): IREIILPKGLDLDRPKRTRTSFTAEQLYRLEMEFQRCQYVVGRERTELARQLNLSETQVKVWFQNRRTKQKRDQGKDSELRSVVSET

Chain of HOXB4 (Homo sapiens, UniProt P17483 148-234) (P17483 148-234): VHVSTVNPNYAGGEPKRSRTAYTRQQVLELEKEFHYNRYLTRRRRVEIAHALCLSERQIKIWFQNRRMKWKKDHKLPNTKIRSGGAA
Chain of HOXB4 (Homo sapiens, UniProt P17483 148-234, V174I) (P17483 148-234 V174I): as the sequence (P17483 148-234) above, with V27I counted along it
Chain of SHOX (Homo sapiens, UniProt O15266 103-189) (O15266 103-189): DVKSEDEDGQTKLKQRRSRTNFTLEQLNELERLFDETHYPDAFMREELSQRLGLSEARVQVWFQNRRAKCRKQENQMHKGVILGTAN
Chain of SHOX (Homo sapiens, UniProt O15266 103-189, R173C) (O15266 103-189 R173C): as the sequence (O15266 103-189) above, with R71C counted along it
Chain of PROP1 (Homo sapiens, UniProt O75360 56-141) (O75360 56-141): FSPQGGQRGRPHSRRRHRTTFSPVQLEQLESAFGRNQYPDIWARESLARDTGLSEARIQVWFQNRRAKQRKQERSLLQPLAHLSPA
Chain of ALX3 (Homo sapiens, UniProt O95076 139-225, L168V) (O95076 139-225 L168V): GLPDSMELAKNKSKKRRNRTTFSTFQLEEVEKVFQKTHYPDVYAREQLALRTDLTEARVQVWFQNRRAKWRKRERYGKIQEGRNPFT
Chain of HESX1 (Q9UBX0 95-180 P111T): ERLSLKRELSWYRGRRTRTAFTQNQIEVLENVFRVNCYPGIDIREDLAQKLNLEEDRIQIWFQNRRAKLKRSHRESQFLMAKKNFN
Chain of ALX4 (Homo sapiens, UniProt Q9H161 200-286, Q225E) (Q9H161 200-286 Q225E): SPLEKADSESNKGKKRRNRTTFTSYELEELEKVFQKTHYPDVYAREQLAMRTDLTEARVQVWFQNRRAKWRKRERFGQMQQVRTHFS
Chain of HOXA2 (Homo sapiens, UniProt O43364 129-215, R185T) (O43364 129-215 R185T): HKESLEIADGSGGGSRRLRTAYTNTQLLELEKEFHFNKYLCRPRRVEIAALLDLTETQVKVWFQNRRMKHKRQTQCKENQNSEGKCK
Chain of HOXB9 (P17482 171-250 T197M): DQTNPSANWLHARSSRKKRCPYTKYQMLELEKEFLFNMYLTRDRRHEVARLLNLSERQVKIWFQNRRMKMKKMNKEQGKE
Chain of ALX3 (Homo sapiens, UniProt O95076 139-225, N203Q) (O95076 139-225 N203Q): as the sequence (O95076 139-225 L168V) above, with V30L, N65Q counted along it
Chain of ALX3 (Homo sapiens, UniProt O95076 139-225, L168Q) (O95076 139-225 L168Q): as the sequence (O95076 139-225 L168V) above, with V30Q counted along it
Chain of PROP1 (Homo sapiens, UniProt O75360 56-141, R99H) (O75360 56-141 R99H): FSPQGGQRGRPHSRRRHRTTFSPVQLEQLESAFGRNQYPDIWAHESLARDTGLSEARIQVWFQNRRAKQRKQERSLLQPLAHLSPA
Chain of ALX3 (Homo sapiens, UniProt O95076 139-225) (O95076 139-225): as the sequence (O95076 139-225 L168V) above, with V30L counted along it
Chain of ALX1 (Homo sapiens, UniProt Q15699 118-204, L144V) (Q15699 118-204 L144V): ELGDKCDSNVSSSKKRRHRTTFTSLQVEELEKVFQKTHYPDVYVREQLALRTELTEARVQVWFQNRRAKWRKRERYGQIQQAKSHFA
Chain of ALX1 (Homo sapiens, UniProt Q15699 118-204, L144R) (Q15699 118-204 L144R): as the sequence (Q15699 118-204 L144V) above, with V27R counted along it
Chain of VAX1 (Homo sapiens, UniProt Q5SQQ9 86-172, T142I) (Q5SQQ9 86-172 T142I): as the sequence (Q5SQQ9 86-172 K157R) above, with T57I, R72K counted along it
Chain of PRRX1 (Homo sapiens, UniProt P54821 80-166) (P54821 80-166): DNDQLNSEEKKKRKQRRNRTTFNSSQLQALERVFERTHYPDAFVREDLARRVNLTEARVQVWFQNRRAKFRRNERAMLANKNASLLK
Chain of HOXA2 (Homo sapiens, UniProt O43364 129-215, R185K) (O43364 129-215 R185K): as the sequence (O43364 129-215 R185T) above, with T57K counted along it
Chain of ALX4 (Homo sapiens, UniProt Q9H161 200-286) (Q9H161 200-286): as the sequence (Q9H161 200-286 Q225E) above, with E26Q counted along it
Chain of PROP1 (Homo sapiens, UniProt O75360 56-141, F88S) (O75360 56-141 F88S): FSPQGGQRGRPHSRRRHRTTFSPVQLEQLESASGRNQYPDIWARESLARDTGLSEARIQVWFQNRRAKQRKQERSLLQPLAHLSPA
Chain of CRX (Homo sapiens, UniProt O43186 26-111, E42D) (O43186 26-111 E42D): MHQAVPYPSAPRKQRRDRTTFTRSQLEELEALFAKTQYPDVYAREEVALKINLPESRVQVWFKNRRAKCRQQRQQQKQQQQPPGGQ
Chain of HOXA2 (Homo sapiens, UniProt O43364 129-215, Y150S) (O43364 129-215 Y150S): as the sequence (O43364 129-215 R185T) above, with Y22S, T57R counted along it
Chain of ALX3 (Homo sapiens, UniProt O95076 139-225, N203S) (O95076 139-225 N203S): as the sequence (O95076 139-225 L168V) above, with V30L, N65S counted along it
Chain of ALX1 (Homo sapiens, UniProt Q15699 118-204) (Q15699 118-204): as the sequence (Q15699 118-204 L144V) above, with V27L counted along it
Chain of PRRX1 (Homo sapiens, UniProt P54821 80-166, F113S) (P54821 80-166 F113S): as the sequence (P54821 80-166) above, with F34S counted along it
Chain of CRX (Homo sapiens, UniProt O43186 26-111) (O43186 26-111): as the sequence (O43186 26-111 E42D) above, with D17E counted along it
Chain of VAX1 (Homo sapiens, UniProt Q5SQQ9 86-172) (Q5SQQ9 86-172): as the sequence (Q5SQQ9 86-172 K157R) above, with R72K counted along it
Chain of HOXA2 (Homo sapiens, UniProt O43364 129-215) (O43364 129-215): as the sequence (O43364 129-215 R185T) above, with T57R counted along it
Chain of CRX (Homo sapiens, UniProt O43186 26-111, R41L) (O43186 26-111 R41L): as the sequence (O43186 26-111 E42D) above, with R16L, D17E counted along it

GCCCAGAC
binding signal (HOXB4 [1]): 7.49 upbm affinity estimate (log intensity, higher = more binding, comparable within an allelic series) | binding signal (CRX [2]): 8.35 upbm affinity estimate (log intensity, higher = more binding, comparable within an allelic series) | binding signal (HOXB4 [3]): 7.68 upbm affinity estimate (log intensity, higher = more binding, comparable within an allelic series) | binding signal (CRX [4]): 8.45 upbm affinity estimate (log intensity, higher = more binding, comparable within an allelic series) | binding signal (CRX [5]): 8.39 upbm affinity estimate (log intensity, higher = more binding, comparable within an allelic series)

CAGGGGGC
binding signal (HOXB4 [1]): 7.45 upbm affinity estimate (log intensity, higher = more binding, comparable within an allelic series) | binding signal (SHOX [6]): 7.1 upbm affinity estimate (log intensity, higher = more binding, comparable within an allelic series) | binding signal (VENTX [7]): 7.88 upbm affinity estimate (log intensity, higher = more binding, comparable within an allelic series) | binding signal (VENTX [8]): 8.14 upbm affinity estimate (log intensity, higher = more binding, comparable within an allelic series) | binding signal (VENTX [9]): 7.91 upbm affinity estimate (log intensity, higher = more binding, comparable within an allelic series) | binding signal (HOXA2 [10]): 7.09 upbm affinity estimate (log intensity, higher = more binding, comparable within an allelic series) | binding signal (HOXB4 [3]): 7.54 upbm affinity estimate (log intensity, higher = more binding, comparable within an allelic series) | binding signal (SHOX [11]): 7.01 upbm affinity estimate (log intensity, higher = more binding, comparable within an allelic series) | binding signal (HOXA2 [12]): 10.1 upbm affinity estimate (log intensity, higher = more binding, comparable within an allelic series) | binding signal (HOXA2 [13]): 10.3 upbm affinity estimate (log intensity, higher = more binding, comparable within an allelic series) | binding signal (HOXA2 [14]): 7.35 upbm affinity estimate (log intensity, higher = more binding, comparable within an allelic series)

TAAATTAA
binding signal (HOXB4 [1]): 12.9 upbm affinity estimate (log intensity, higher = more binding, comparable within an allelic series) | binding signal (SHOX [6]): 11.8 upbm affinity estimate (log intensity, higher = more binding, comparable within an allelic series) | binding signal (HOXB9): 9.99 upbm affinity estimate (log intensity, higher = more binding, comparable within an allelic series) | binding signal (ALX4 [15]): 13.9 upbm affinity estimate (log intensity, higher = more binding, comparable within an allelic series) | binding signal (PAX4 [16]): 11.8 upbm affinity estimate (log intensity, higher = more binding, comparable within an allelic series) | binding signal (PRRX1 [17]): 11.2 upbm affinity estimate (log intensity, higher = more binding, comparable within an allelic series) | binding signal (PAX4 [18]): 12.3 upbm affinity estimate (log intensity, higher = more binding, comparable within an allelic series) | binding signal (ALX4 [19]): 13.1 upbm affinity estimate (log intensity, higher = more binding, comparable within an allelic series) | binding signal (HOXB4 [3]): 13.6 upbm affinity estimate (log intensity, higher = more binding, comparable within an allelic series) | binding signal (ALX1 [20]): 11.8 upbm affinity estimate (log intensity, higher = more binding, comparable within an allelic series) | binding signal (ALX3 [21]): 8.53 upbm affinity estimate (log intensity, higher = more binding, comparable within an allelic series) | binding signal (PAX4 [22]): 12 upbm affinity estimate (log intensity, higher = more binding, comparable within an allelic series) | binding signal (SHOX [11]): 9.24 upbm affinity estimate (log intensity, higher = more binding, comparable within an allelic series) | binding signal (ALX1 [23]): 11.5 upbm affinity estimate (log intensity, higher = more binding, comparable within an allelic series) | binding signal (PAX4 [24]): 10.6 upbm affinity estimate (log intensity, higher = more binding, comparable within an allelic series) | binding signal (ALX3 [25]): 12.4 upbm affinity estimate (log intensity, higher = more binding, comparable within an allelic series) | binding signal (PAX4 [26]): 11 upbm affinity estimate (log intensity, higher = more binding, comparable within an allelic series) | binding signal (PROP1 [27]): 11.2 upbm affinity estimate (log intensity, higher = more binding, comparable within an allelic series) | binding signal (PROP1 [28]): 11 upbm affinity estimate (log intensity, higher = more binding, comparable within an allelic series) | binding signal (VAX1 [29]): 12.6 upbm affinity estimate (log intensity, higher = more binding, comparable within an allelic series) | binding signal (ALX3 [30]): 10.4 upbm affinity estimate (log intensity, higher = more binding, comparable within an allelic series) | binding signal (HESX1): 10.1 upbm affinity estimate (log intensity, higher = more binding, comparable within an allelic series) | binding signal (ALX3 [31]): 9.89 upbm affinity estimate (log intensity, higher = more binding, comparable within an allelic series) | binding signal (PROP1 [32]): 7.74 upbm affinity estimate (log intensity, higher = more binding, comparable within an allelic series) | binding signal (VAX1 [33]): 12.4 upbm affinity estimate (log intensity, higher = more binding, comparable within an allelic series) | binding signal (PAX4 [34]): 11 upbm affinity estimate (log intensity, higher = more binding, comparable within an allelic series) | binding signal (ALX1 [35]): 12.4 upbm affinity estimate (log intensity, higher = more binding, comparable within an allelic series) | binding signal (ALX3 [36]): 8.68 upbm affinity estimate (log intensity, higher = more binding, comparable within an allelic series) | binding signal (PRRX1 [37]): 13.4 upbm affinity estimate (log intensity, higher = more binding, comparable within an allelic series) | binding signal (VAX1 [38]): 12.4 upbm affinity estimate (log intensity, higher = more binding, comparable within an allelic series)
